Measurements reported in PubChem BioAssay (NCATS).
“And” between values parts separate entries of the source, which are not always exact repeats. Identical values can stand only once. Inconclusive results are not listed. The source made the active and inactive calls. The call rests on the fitted dose curve; in most records, active means well fitted inhibition curve with a large enough effect; inconclusive means small, poorly fitted or top-dose-only effect; inactive means flat fitted curve, though single readings scatter.

Assays:
[1] = qHTS profiling for inhibitors of Plasmodium falciparum proliferation (AID 504749);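 further: 0% = DMSO vehicle and full inhibition = artemisinin control; nearly all actives have a fitted effect of over 60% in size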; conditions: P. falciparum in erythrocytes, SYBR Green DNA, 72 h
Procedure, shortened: (§1)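 Fluorescence of SYBR Green-bound parasite DNA, read at 485/535 nm, served as the growth measure. Infected erythrocytes were cultured with compound 72 h; artemisinin (0.29 uM) and DMSO wells defined the normalization range.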

3D7 = assay: as above; conditions: P. falciparum in erythrocytes, SYBR Green DNA, 72 h; series mostly up to 28.7 µM
Procedure, shortened: as §1

7G8 = assay: as above; conditions: P. falciparum in erythrocytes, SYBR Green DNA, 72 h; series mostly up to 28.7 µM
Procedure, shortened: as §1

AA1029 = assay: as above; conditions: P. falciparum in erythrocytes, SYBR Green DNA, 72 h; series mostly up to 28.7 µM
Procedure, shortened: as §1

AS120 = assay: as above; conditions: P. falciparum in erythrocytes, SYBR Green DNA, 72 h; series mostly up to 28.7 µM
Procedure, shortened: as §1

ATS189 = assay: as above; conditions: P. falciparum in erythrocytes, SYBR Green DNA, 72 h; series mostly up to 28.7 µM
Procedure, shortened: as §1

ATS95 = assay: as above; conditions: P. falciparum in erythrocytes, SYBR Green DNA, 72 h; series mostly up to 28.7 µM
Procedure, shortened: as §1

C2A = assay: as above; conditions: P. falciparum in erythrocytes, SYBR Green DNA, 72 h; series mostly up to 28.7 µM
Procedure, shortened: as §1

[2] = at 28.7 µM (top of the series), parasite line A
[3] = at 28.7 µM (top of the series), parasite line B

NCC(=O)CCC(=O)O
inactive: activity, negative = inhibition [1, 2] 2.38% | activity, negative = inhibition [1, 3] -2.04% | Potency (3D7) | Potency (7G8) | Potency (AA1029) | Potency (AS120) | Potency (ATS189) | Potency (ATS95) | Potency (C2A)

Cc1cc(O)cc2c1O[C@](C)(CCC[C@H](C)CCC[C@H](C)CCCC(C)C)CC2
inactive: activity, negative = inhibition [1, 2] -4.03% | activity, negative = inhibition [1, 3] -6.42% | Potency (3D7) | Potency (7G8) | Potency (AA1029) | Potency (AS120) | Potency (ATS189) | Potency (ATS95) | Potency (C2A)

COc1cc2[nH]c(=O)[nH]c(=O)c2cc1OC
inactive: activity, negative = inhibition ([1]; at 12.8 µM (top of the series), parasite line A) -1.12% | activity, negative = inhibition ([1]; at 12.8 µM (top of the series), parasite line B) -2.32% | Potency (3D7) | Potency (7G8) | Potency (AA1029) | Potency (AS120) | Potency (ATS189) | Potency (ATS95) | Potency (C2A)

CCN(CC)CCSC(=O)C(c1ccccc1)c1ccccc1
inactive: activity, negative = inhibition [1, 2] 10.5% and 6.38% | activity, negative = inhibition [1, 3] -0.418% and -7.05% | Potency (3D7) | Potency (7G8) | Potency (AA1029) | Potency (AS120) | Potency (ATS189) | Potency (ATS95) | Potency (C2A)

CC(O)CN(CCN(CC(C)O)CC(C)O)CC(C)O (stereo not given)
inactive: activity, negative = inhibition [1, 2] 7.8% | activity, negative = inhibition [1, 3] -1.51% | Potency (3D7) | Potency (7G8) | Potency (AA1029) | Potency (AS120) | Potency (ATS189) | Potency (ATS95) | Potency (C2A)

O=C(O)CC(O)C(=O)O (stereo not given)
inactive: activity, negative = inhibition [1, 2] 10.4% | activity, negative = inhibition [1, 3] 3.5% | Potency (3D7) | Potency (7G8) | Potency (AA1029) | Potency (AS120) | Potency (ATS189) | Potency (ATS95) | Potency (C2A)

C[C@@H]1CN(c2c(F)c(F)c3c(=O)c(C(=O)O)cn(C4CC4)c3c2F)C[C@H](C)N1
inactive: activity, negative = inhibition [1, 2] 9.49% | activity, negative = inhibition [1, 3] 3.41% | Potency (3D7) | Potency (7G8) | Potency (AA1029) | Potency (AS120) | Potency (ATS189) | Potency (ATS95) | Potency (C2A)

CCCCCCCCCCCCOS(=O)(=O)O
inactive: activity, negative = inhibition [1, 2] 2.98% | activity, negative = inhibition [1, 3] -1.46% | Potency (3D7) | Potency (7G8) | Potency (AA1029) | Potency (AS120) | Potency (ATS189) | Potency (ATS95) | Potency (C2A)

O=c1cc[nH]c(=O)[nH]1
inactive: activity, negative = inhibition [1, 2] 9.07% | activity, negative = inhibition [1, 3] 2.41% | Potency (3D7) | Potency (7G8) | Potency (AA1029) | Potency (AS120) | Potency (ATS189) | Potency (ATS95) | Potency (C2A)

O=c1cc(CO)occ1O
inactive: activity, negative = inhibition [1, 2] 1.47% | activity, negative = inhibition [1, 3] -0.837% | Potency (3D7) | Potency (7G8) | Potency (AA1029) | Potency (AS120) | Potency (ATS189) | Potency (ATS95) | Potency (C2A)
